The results in this text go back to PubChem BioAssay.

The test system of assay [1] is PRMT1 (protein arginine N-methyltransferase 1). As to the kind of experiment: PRMT1 binders on small-molecule microarrays, primary screen, biochemical, small-molecule microarray, 635 nm fluorescence (AID 1088).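 Also: binding of Prmt1 protein to compounds spotted on small-molecule microarray slides.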 Conditions: small-molecule microarray binding, higher = more signal.
Assay [2] in a line: yeast growth modulation, basal conditions, primary screen, YJM789 clinical isolate, OD600, 24 h (AID 1089).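 Also: growth of clinical yeast isolate S. cerevisiae YJM 789 seeded 1000 cells per well; test concentration not given here.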 Conditions: S. cerevisiae YJM789 growth, higher = more signal, called active from +8 up or from −8 down.
Assay [3] can be described thus: fission yeast growth modulation, primary screen, strain 972, OD600, 24 h, no modulator (AID 1090).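 Also: basal condition with compound alone and no growth modifier present; test concentration not given here.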 The settings on record: S. pombe 972 growth, higher = more signal, called active from +8 up or from −8 down.
Assay [4] in a line: S. cerevisiae growth modulation with rapamycin, primary screen, strain BY4716, OD600, 96 h (AID 1091). Also: test concentration not given here. Conditions: higher = more signal, called active from +8 up or from −8 down.
Assay [5] addresses Torsin-1A-interacting protein 2 (Homo sapiens) (UniProt Q8NFQ8). As to the kind of experiment: LULL1 binders on small-molecule microarray, primary screen, cell lysate, human LULL1 lysate, 635/667 nm fluorescence (AID 1092).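 Also: probe is lysate of COS7 cells overexpressing human LULL1; score merges per-feature 667 nm fluorescence with signal-to-noise.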 Conditions: hLULL1 lysate binding, 635 nm fluorescence, higher = more signal.
The nature of assay [6]: E. coli growth modulation, two-sided OD650, primary screen, E. coli filamentation project, strain DRC41, 24 h (AID 1093).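 Also: MC1000 strain lacking acrAB efflux and sulA so SOS filamentation is blocked; test concentration not given here.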 Conditions: OD650, 24 h, higher = more signal, called active from +8 up or from −8 down.
Assay [7] can be described thus: small-molecule microarray binders of probe aLefty2, primary screen, biochemical, biotinylated probe, 635/667 nm fluorescence (AID 1094).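 Also: score merges spot fluorescence near 667 nm with spot signal-to-noise ratio.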 Conditions: higher = more signal.
The test system of assay [8] is Noggin (protein binding on small-molecule microarray). As to the kind of experiment: Noggin binders on small-molecule microarray, primary screen, biochemical, 635/667 nm fluorescence (AID 1095).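 Also: score merges 667 nm feature fluorescence with signal to noise over triplicate slides.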 The settings on record: 635 nm fluorescence, higher = more signal.
In assay [9] the target is Neurogenic locus notch homolog protein 3 (Homo sapiens) (UniProt Q9UM47). As to the kind of experiment: NOTCH3 binders on small-molecule microarray, primary screen, biochemical, 635/667 nm fluorescence (AID 1096). The settings on record: NOTCH3 binding, 635 nm fluorescence, higher = more signal.
Sequence of Neurogenic locus notch homolog protein 3 (Homo sapiens) (Q9UM47 whole entry, looked up): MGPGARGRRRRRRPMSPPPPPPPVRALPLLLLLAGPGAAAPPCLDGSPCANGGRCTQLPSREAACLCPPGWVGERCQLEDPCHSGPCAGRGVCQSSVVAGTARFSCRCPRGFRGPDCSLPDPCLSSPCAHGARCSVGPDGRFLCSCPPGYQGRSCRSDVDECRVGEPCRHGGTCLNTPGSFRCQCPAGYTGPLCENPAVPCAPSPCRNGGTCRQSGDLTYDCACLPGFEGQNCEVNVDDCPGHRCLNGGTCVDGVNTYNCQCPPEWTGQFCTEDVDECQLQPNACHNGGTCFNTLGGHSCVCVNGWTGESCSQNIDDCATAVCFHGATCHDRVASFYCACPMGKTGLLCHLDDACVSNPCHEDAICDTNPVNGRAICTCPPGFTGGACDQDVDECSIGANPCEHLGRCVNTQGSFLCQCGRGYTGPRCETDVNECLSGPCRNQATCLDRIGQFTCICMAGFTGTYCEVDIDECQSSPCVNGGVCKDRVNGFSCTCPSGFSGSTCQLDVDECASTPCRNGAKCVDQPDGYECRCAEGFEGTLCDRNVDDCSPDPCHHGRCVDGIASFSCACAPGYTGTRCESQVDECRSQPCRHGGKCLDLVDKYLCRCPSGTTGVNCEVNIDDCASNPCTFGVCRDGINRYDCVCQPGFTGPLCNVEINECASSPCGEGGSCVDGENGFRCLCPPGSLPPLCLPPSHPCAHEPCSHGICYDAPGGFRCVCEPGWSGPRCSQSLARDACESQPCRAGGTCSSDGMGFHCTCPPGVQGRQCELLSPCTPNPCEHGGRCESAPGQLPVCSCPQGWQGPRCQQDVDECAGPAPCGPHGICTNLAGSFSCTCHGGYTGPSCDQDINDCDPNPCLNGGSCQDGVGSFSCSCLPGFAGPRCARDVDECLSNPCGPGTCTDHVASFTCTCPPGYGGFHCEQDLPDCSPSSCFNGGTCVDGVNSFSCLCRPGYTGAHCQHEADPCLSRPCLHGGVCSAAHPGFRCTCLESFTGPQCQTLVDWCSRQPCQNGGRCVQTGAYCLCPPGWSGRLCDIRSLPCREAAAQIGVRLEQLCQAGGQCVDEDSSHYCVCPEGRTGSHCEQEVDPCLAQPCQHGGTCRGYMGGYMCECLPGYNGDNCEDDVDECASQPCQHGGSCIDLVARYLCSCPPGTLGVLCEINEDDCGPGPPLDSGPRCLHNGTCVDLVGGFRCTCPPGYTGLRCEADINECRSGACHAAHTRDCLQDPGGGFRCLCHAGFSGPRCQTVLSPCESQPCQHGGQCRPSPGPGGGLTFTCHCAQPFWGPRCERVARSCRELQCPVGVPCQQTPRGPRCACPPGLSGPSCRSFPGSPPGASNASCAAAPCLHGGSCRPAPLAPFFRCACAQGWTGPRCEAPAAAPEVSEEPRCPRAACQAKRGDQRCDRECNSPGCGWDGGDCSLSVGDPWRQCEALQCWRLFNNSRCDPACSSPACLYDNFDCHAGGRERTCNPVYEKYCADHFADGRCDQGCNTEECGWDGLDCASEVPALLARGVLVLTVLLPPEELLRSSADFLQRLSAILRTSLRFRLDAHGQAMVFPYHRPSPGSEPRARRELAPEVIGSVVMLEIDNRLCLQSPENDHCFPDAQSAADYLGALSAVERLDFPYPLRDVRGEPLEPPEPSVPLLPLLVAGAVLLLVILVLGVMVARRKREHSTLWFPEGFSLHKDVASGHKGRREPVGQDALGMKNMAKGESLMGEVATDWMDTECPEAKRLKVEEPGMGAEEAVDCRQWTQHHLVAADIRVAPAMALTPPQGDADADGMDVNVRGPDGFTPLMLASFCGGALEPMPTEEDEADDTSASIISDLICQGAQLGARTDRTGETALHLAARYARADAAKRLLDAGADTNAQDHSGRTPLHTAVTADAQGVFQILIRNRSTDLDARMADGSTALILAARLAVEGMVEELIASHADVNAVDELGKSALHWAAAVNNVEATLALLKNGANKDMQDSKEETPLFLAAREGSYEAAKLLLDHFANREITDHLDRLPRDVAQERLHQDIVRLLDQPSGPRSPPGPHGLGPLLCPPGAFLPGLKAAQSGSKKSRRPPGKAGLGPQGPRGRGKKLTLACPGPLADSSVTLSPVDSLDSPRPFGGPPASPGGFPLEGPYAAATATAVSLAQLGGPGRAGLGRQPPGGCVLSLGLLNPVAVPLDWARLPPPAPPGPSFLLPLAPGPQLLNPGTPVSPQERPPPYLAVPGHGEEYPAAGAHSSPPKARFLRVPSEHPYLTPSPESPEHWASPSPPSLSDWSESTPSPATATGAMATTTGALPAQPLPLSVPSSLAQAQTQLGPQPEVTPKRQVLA
Assay [10] is described as follows: small-molecule microarray binders of probe aEGFR, primary screen, biochemical, biotinylated probe, 635/667 nm fluorescence (AID 1097).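 Also: probe is a biotinylated anti-EGFR antibody binding compounds printed on slides; score combines fluorescence near 667 nm and signal to noise of each spot.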 The settings on record: higher = more signal.

Calls of active or inactive are those of the source.

Sequence of Torsin-1A-interacting protein 2 (Homo sapiens) (Q8NFQ8 whole entry, looked up): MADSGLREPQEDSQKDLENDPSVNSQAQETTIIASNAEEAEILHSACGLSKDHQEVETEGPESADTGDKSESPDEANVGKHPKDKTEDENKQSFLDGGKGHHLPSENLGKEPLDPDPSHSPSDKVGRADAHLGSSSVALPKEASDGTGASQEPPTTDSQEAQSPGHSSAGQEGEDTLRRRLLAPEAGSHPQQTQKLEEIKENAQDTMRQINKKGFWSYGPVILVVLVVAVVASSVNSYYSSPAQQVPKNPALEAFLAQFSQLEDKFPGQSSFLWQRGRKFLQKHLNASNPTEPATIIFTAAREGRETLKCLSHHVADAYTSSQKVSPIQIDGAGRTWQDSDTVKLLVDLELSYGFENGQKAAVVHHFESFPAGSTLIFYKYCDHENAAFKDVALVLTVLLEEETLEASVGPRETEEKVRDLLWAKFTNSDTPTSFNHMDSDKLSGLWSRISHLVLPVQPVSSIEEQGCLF

`CC(C)=CCCC(C)=CC(O)C1C=CC2C(=O)NC(=O)C2N1Nc1ccccn1` (stereo not given): the composite z-score stood at 1.56 in assay [1]; 1.8 in [5]; 0.212 in assay [7]; 1.36 in assay [8]; 1.11 in assay [9]; 0.186 in assay [10]. The z-score in [2] is -1.17 (inactive); in assay [3], 0.504 (inactive); in assay [4] it was -0.952 (inactive); in assay [6], -0.978 (inactive).

Take `Cc1ccc(S[C@]2(C(=O)NC3CC3)CC(=O)N(C(C)C)[C@@H]2c2ccc(CO)cc2I)cc1`: the composite z-score in assay [1] is 1.27; in [5], 2.83; in assay [7] it was -0.0865; in [8], -0.294; in assay [9], 0.624; in [10], -0.196. In addition, the z-score was -0.812 (inactive) in [2], -2.43 (inactive) in assay [3], -0.2 (inactive) in assay [4] and -1.34 (inactive) in [6].

For the molecule `Cc1ccc(N2C(=O)c3ccccc3[C@](C)(C(=O)NCCCN(C)C)[C@@H]2c2ccc(CO)cc2)nc1`, the composite z-score was 0.409 in assay [1]; 2.93 in assay [5]; -0.0405 in assay [7]; -0.817 in [8]; -0.681 in [9]; -0.209 in [10]. Further, the z-score in assay [2] was -0.903 (inactive); in assay [3], -0.808 (inactive); in assay [4], -1.51 (inactive); in assay [6], -0.677 (inactive).

Turning to `COc1cc(CO)cc(I)c1O[C@H]1C=C(C(=O)NCCO)C[C@@H](NC2CCCCCC2)[C@@H]1O`, the composite z-score in assay [1] was 1.53; in [5], 1.86; in [7], -0.166; in [8], 1.22; in [9], 1.01; in [10] it was -0.0564. Further, the z-score in assay [2] is 0.543 (inactive); in assay [3], -8.18 (active); in assay [4], -0.397 (inactive); in assay [6], 1.37 (inactive).

On to `C=C(CCCC)/C(=C/C[C@H](OC(=O)c1ccncc1)c1cccc(OCCO)c1)c1cnc2ccccc2c1`, for which the composite z-score in assay [1] was 1.53; in assay [5] it was 2.52; in assay [7], -0.121; in [8], 0.869; in [9], 1.13; in assay [10], -0.065. Also, the z-score was -0.664 (inactive) in assay [2], -0.968 (inactive) in assay [3], 8.23 (active) in assay [4] and -0.268 (inactive) in assay [6].

`C=CCC(OC(C)=O)[C@@H]1[C@@H](N(Cc2ccc(-c3cccc(C(F)(F)F)c3)o2)C(=O)c2ccc(-c3ccccc3)cc2)c2cc(OCCCO)ccc2N1C(=O)c1ccc2ccccc2c1` (stereo not given in full): the composite z-score in assay [1] was -1.39; in assay [5], 0.254; in assay [7] it was -0.0485; in assay [8] it was 0.28; in assay [9], 0.461; in [10] it was -0.0828. Besides, the z-score was 0.729 (inactive) in assay [2], 1.16 (inactive) in assay [3], 0.136 (inactive) in assay [4] and -0.28 (inactive) in assay [6].

`COCCCNC(=O)[C@@]1(CCC(=O)OC(C)(C)C)COC(c2ccc(OCCCO)cc2)=N1`: the composite z-score in [1] was 1.59; in assay [5], 3.51; in assay [7] it was -0.0906; in assay [8] it was 0.337; in [9], 0.571; in assay [10] it was -0.13. In addition, the z-score in assay [2] was -0.649 (inactive); in [3], 0.132 (inactive); in assay [4], -2.07 (inactive); in assay [6] it was 0.488 (inactive).

`C=CCOC(=O)[C@H]1[C@@H]2C(=O)O[C@@H](c3ccccc3)[C@@H](c3ccccc3)N2[C@@H](c2ccc(OCCOC(=O)[C@@H]3C[C@@H]4C(=O)N[C@@H](CCCC[N+](C)(C)C)C(=O)N4[C@@H]3c3ccc(O)cc3)cc2)[C@]12C(=O)Nc1ccc(I)cc12`: the composite z-score in assay [1] was 1.53; in assay [5], 2.44; in assay [7], -0.09; in assay [8], 1.31; in assay [9] it was 1.14; in [10], 0.06. In addition, the z-score was 2.31 (inactive) in [2], -1.21 (inactive) in assay [3], 1.34 (inactive) in [4] and -1.94 (inactive) in [6].

As for `CC(C)(C)N1CC=CC23O[C@@H]4/C=C\CCCOC(=O)C4[C@H]2C(=O)N(CCCCCO)[C@@H]3C1=O` (stereo not given in full), the composite z-score in assay [1] is -0.981; in assay [5], 0.389; in [7], -0.114; in assay [8] it was -1.48; in assay [9], -0.457; in assay [10], -0.289. For the same molecule, the z-score in assay [2] was -0.143 (inactive); in [3], 0.0289 (inactive); in assay [4] it was -0.635 (inactive); in [6] it was -0.938 (inactive).

On to `COCCOC(=O)N1C(=O)[C@@]2(c3ccccc31)[C@H](c1ccc(O)cc1)N1[C@H](c3ccccc3)[C@H](c3ccccc3)OC(=O)[C@H]1[C@@H]2C(=O)N1CCCCCCC1`, for which the composite z-score in assay [1] amounted to 1.55; in assay [5] it was 3.9; in assay [7], 1.76; in [8], 1.98; in assay [9], 1.02; in assay [10], 1.26. In addition, the z-score was -0.322 (inactive) in assay [2], 0.621 (inactive) in assay [3], 0.929 (inactive) in assay [4] and 0.178 (inactive) in assay [6].

As to `C[N+](C)(C)CCCCNC(=O)[C@H]1C[C@H]2C(=O)N[C@@H](Cc3ccccc3)C(=O)N2[C@H]1c1cccc(OCCO)c1`, the composite z-score in assay [1] is 0.982; in assay [5], 1.99; in assay [7] it was 0.0899; in assay [8], 1.88; in assay [9], 1.02; in assay [10], 0.256. In addition, the z-score in assay [2] is -0.0304 (inactive); in assay [3] it was 0.351 (inactive); in [4], -1.82 (inactive); in assay [6] it was 0.0648 (inactive).

As to `C=CCN1Cc2ccccc2[C@H]2OC(c3ccc(OCCCO)cc3)=N[C@@]2(CCS(=O)(=O)c2ccccc2)C1=O`, the composite z-score in assay [1] was 1.55; in assay [5] it was 2.29; in assay [7], 0.319; in [8], 1.33; in assay [9], 1.05; in assay [10], 0.124. Further, the z-score in assay [2] was 0.601 (inactive); in assay [3], 0.546 (inactive); in assay [4], 5.35 (inactive); in [6], 0.557 (inactive).

Turning to `O=C1C2C=CC(C(O)C3CCCCC3)N(n3cnnc3)C2C(=O)N1Cc1ccccc1` (stereo not given), the composite z-score in [1] was determined as 1.51; in assay [5], 3.15; in assay [7], 0.145; in assay [8], 0.915; in assay [9], 1.06; in [10], 0.0201. Moreover, the z-score in assay [2] is -0.509 (inactive); in [3], 0.266 (inactive); in assay [4] it was -0.98 (inactive); in [6], 0.596 (inactive).

Consider `O=C1O[C@H](c2ccccc2)[C@H](c2ccccc2)N2[C@H]1[C@@H](C(=O)O)[C@]1(C(=O)Nc3ccc(C#CCCO)cc31)[C@H]2c1ccc(OCCO)cc1`, for which the composite z-score in [1] was 0.862; in assay [5], 1.98; in assay [7], 0.547; in assay [8], 0.452; in assay [9] it was 0.105; in assay [10] it was -0.0304. Also, the z-score was 0.19 (inactive) in assay [2], -0.428 (inactive) in assay [3], -0.502 (inactive) in assay [4] and 1.71 (inactive) in assay [6].
